# Assay outcomes: PubChem BioAssay, National Center for Advancing Translational Sciences (NCATS)
# TDP1 inh: inhibitors of human tyrosyl-DNA phosphodiesterase TDP1; Q9NUW8; AID 485290; actives 0.28% (n = 350,000); recombinant TDP1, AlphaScreen DNA substrate cleavage; Potency, µM (top dose mostly 130 µM), for the others: at the highest dose activity change, negative = inhibition, actives largely listed as inhibitors; note: % is set by controls: 0 for no effect and ±100 for the full control effect; nearly all actives have a fitted effect of over 40% in size
# Target sequence (Q9NUW8 whole entry, looked up): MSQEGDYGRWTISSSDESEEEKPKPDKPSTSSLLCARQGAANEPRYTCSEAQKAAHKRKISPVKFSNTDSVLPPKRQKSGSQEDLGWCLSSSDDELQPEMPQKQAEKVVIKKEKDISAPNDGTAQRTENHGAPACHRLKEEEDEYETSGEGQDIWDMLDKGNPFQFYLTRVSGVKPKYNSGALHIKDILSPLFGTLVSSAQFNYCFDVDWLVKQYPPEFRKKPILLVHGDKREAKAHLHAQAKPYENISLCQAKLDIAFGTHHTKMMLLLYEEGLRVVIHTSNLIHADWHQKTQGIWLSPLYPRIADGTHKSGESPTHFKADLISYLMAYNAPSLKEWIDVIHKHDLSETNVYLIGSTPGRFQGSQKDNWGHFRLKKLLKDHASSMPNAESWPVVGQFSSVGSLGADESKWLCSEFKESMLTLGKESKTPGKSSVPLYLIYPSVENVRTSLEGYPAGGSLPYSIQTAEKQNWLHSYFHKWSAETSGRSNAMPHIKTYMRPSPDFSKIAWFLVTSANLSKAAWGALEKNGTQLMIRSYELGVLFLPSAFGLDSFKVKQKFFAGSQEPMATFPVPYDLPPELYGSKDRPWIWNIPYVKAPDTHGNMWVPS
#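 Steps: enzyme plus compound, 15 min RT; add biotin/phosphotyrosine-FITC oligonucleotide (15 nM final), react 5 min; add donor/acceptor beads (10 ug/ml final), 10 min; read AlphaScreen. Tdp1 at 1 nM final.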
# TDP1 cell CPT: growth inhibition of DT40 Tdp1-/-;hTDP1 cells with camptothecin (screen for TDP1 inhibitors); chicken DT40 Tdp1-/-;hTDP1 cells + 20 nM CPT, ATP luminescence, 48 h; Potency, µM (doses to about 46.2 µM), without a hit: at the top dose activity change, negative = growth inhibition, most hits filed as inhibitors; actives 12% (n = 420,000); note: % is set by controls: 0 for no effect and ±100 for the full control effect; nearly all actives have a fitted effect of over 55% in size
#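 Cell growth measured by CellTiter-Glo luminescence after a minimum 48 h, 37 C compound exposure with 20 nM CPT in Tdp1-knockout DT40 cells stably expressing hTDP1, seeded 400/well; qHTS titration format.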
# ClpP mod: qHTS Assay for Activators of ClpP. purified B. subtilis ClpP, FRET peptide cleavage, 20 min. Potency, µM (highest dose often 57.5 µM), without a hit: at the top dose activity change, negative = active. actives 1.9% (n = 340,000). AID 651965, 2013; active = well fitted falling curve with a large enough effect; inconclusive = small, poorly fitted or top-dose-only effect; inactive = no such curve, though single readings can be large or run the other way; note: the source files actives as falling curves though it sought activators and does not explain the sign; nearly all actives have a fitted effect of over 65% in size
#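 ClpP 10 microg/mL final, pH 8 Tris/KCl buffer with BSA, glycerol, Tween-20; compound pinned in; FRET-FV substrate; RT 20 min; Ex320/Em430; ΔFRET vs ADEP 5.8 microM, DMSO, no enzyme.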
# TDP1 cell noCPT: qHTS for Inhibitors of human tyrosyl-DNA phosphodiesterase 1 (TDP1): qHTS in cells in absence of CPT; DT40 Tdp1-/- hTDP1 cells, no CPT, ATP luminescence, 48 h; Potency, µM (doses to about 46.2 µM), for the others: top-dose activity change, negative = growth inhibition, actives largely listed as inhibitors; actives 15% (n = 420,000); AID 686978, 2013; note: % is set by controls: 0 for no effect and ±100 for the full control effect; nearly all actives have a fitted effect of over 55% in size
#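 Cells were dispensed at 400 per well, compounds added by pin tool, plates incubated ≥48 hr at 37 °C, then CellTiter-Glo added for 30 min at room temperature before luminescence reading. Line: DT40 Tdp1-/- complemented with hTDP1; camptothecin omitted.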
# * = called active by the depositor; ? = inconclusive; . = not tested or not shown; [ ] = remark or other dose. Shown are actives, neighbours in structure and some others; about 17% of the full set was active somewhere. Unless noted, calls come from the whole dose curve; as a rule, active = well fitted curve in the direction sought with a large enough effect; inconclusive = small, poorly fitted or top-dose-only effect, or another doubt; inactive = no such curve, though single readings can be large; an effect the other way counts as inactive or inconclusive. Potency is the fitted concentration of half-maximal effect.
SMILES,TDP1 inh,TDP1 cell CPT,ClpP mod,TDP1 cell noCPT
COc1cc(O)c(C(CC(=O)N2CCN(c3ccccc3)CC2)c2ccc(N(C)C)cc2)c(OC)c1 (configuration not stated),26%,23µM*,-1%,-20%
CCn1cc(C(=O)O)c(=O)c2cc(F)c(N3CCN(C(=S)NC(=O)c4ccccc4Br)CC3)cc21,3%,?,.,21µM*
CC(=O)N1c2ccc(S(=O)(=O)N3CCCC3)cc2CC1C(=O)Nc1cc(C)cc(C)c1 (configuration not stated),3%,?,1%,23µM*
O=S(=O)(c1ccc(Cl)cc1)N1CCN(c2nc(Nc3cc(Cl)ccc3O)nc3ccccc23)CC1,2%[96 µM],?,-2%[31.2 µM],?
COc1cccc(C(=O)/C=C/Nc2ccc(NC(C)=O)cc2)c1,4%,-4%,-2%,-27%
CC(=O)Nc1ccc(NC(=O)c2cccc(S(=O)(=O)N3CCCCCC3)c2)cc1,-2%,?,-5%,?
CC(C)C[C@H](NC(=O)c1nc[nH]c1C(=O)N[C@@H](CC(C)C)C(=O)OCc1ccccc1)C(=O)OCc1ccccc1,.,23µM*,-7%,26µM*
Cc1noc(C)c1COc1ccc(C(=O)N2CCN(c3ccccc3O)CC2)cc1,1%,?,0%,16µM*
CCOc1ccc(CNC(=O)c2ccc(Sc3ccc(Cl)cc3)c(NC(C)=O)c2)cc1OC,5%,?,?,21µM*
CC1(C)Oc2cc3oc(-c4cc(O)cc(O)c4)cc3cc2CC1O (configuration not stated),.,21µM*,4%,?
COc1ccc(NC(=O)C(c2ccc(C#N)cc2)n2c(=O)c(-c3cc4ccccc4[nH]3)nc3ccccc32)cc1 (configuration not stated),.,21µM*,0%,15µM*
CCn1c(C(=O)N2CCC(C(=O)N3CCN(c4cc(C)ccc4C)CC3)CC2)cc2sccc21,5%,23µM*,-3%,16µM*
CCN(CC)CCNC(=S)Nc1ccc2nc(N3CCN(C)CC3)cc(C)c2c1,.,26µM*,.,16µM*
CCCCn1c(N)c(N(CCOC)C(=O)c2ccc(-c3ccc([N+](=O)[O-])cc3)o2)c(=O)[nH]c1=O,1%,4%,-1%,7%
CCCCC(=O)NC(c1ccccc1OC)c1ccc2cccnc2c1O (configuration not stated),8%,21µM*,-1%,18µM*
CN(CC(=O)Nc1ccc(Cl)c(C(F)(F)F)c1)C(=O)Cc1ccsc1,.,16µM*,.,16µM*
O=C(c1ccc2c(=O)n(-c3ccccc3)c(=O)[nH]c2c1)N1CCN(Cc2cccs2)CC1,.,?,-10%,?
CCCN1CCN(S(=O)(=O)c2c(C)[nH]c(C)c2C(=O)N2CCCCC2)CC1,4%,-22%,1%,0%
Cc1cccc(NC(=O)C(C)OC(=O)c2ccccc2NS(=O)(=O)c2cc(C)c(C)c([N+](=O)[O-])c2)c1 (configuration not stated),5%,16µM*,-1%,?
Cn1cccc1C(=O)N1CCC2(CCN(Cc3ccncc3)CC2)CC1,.,8%,.,-24%
CCOc1ccc(NC(=O)CCS(=O)(=O)c2cc3c4c(c2)CCN4C(=O)CC3)cc1,0%,-1%,-1%,-6%
C=CCOc1ccccc1CNCCc1ccc(S(N)(=O)=O)cc1,3%,-19%,.,-19%
CCCCOC(=O)C[N+](C)(C)CCOC1CC2CCC1(C)C2(C)C (configuration not stated),3%,2.1µM*,.,1.8µM*
COc1ccc(-c2noc(CCC(=O)NCc3cc(Br)ccc3OC)n2)cc1,2%,?,?,18µM*
N#Cc1cccc(CS(=O)(=O)c2nnnn2C2CCCCC2)c1,7%,.,.,.
SMILES,TDP1 inh,TDP1 cell CPT,ClpP mod,TDP1 cell noCPT
COc1ccc(C(=O)Nc2ccccc2Cc2ccccc2)c(OC)c1,0%,18µM*,2%,?
Cc1ccc(S(=O)(=O)CCC(=O)OCc2cc(=O)oc3cc(C)ccc23)cc1,2%,-1%,-11%,-1%
CCc1cnc2c(c1SCc1c(F)cccc1Cl)c(=O)n(C)c(=O)n2C,5%,15µM*,-6%,26µM*
Cc1ccc(NC(=O)NCc2c(-n3cccc3)sc3c2CCCC3)c(Cl)c1,9%,?,-1%,23µM*
COc1cccc(OC)c1C(=O)NCc1ccco1,.,0%,-1%,-15%
O=S(=O)(c1ccccc1Br)N(CC(O)COCc1ccccc1)C1CC1 (configuration not stated),.,?,1%,-21%
COc1cc(-c2noc(C)c2C(=O)NCCO)cc(OC)c1OC,.,1%,-1%,-6%
COc1ccc(C(C)(O)c2nc(-c3cnc4ccccc4c3)cs2)cc1 (configuration not stated),.,?,-21%,?
CCOC(=O)C1=C(COC(=O)Cc2ccc(Cl)cc2)NC(=O)NC1C (configuration not stated),0%,-1%,-1%,1%
COc1ccccc1-n1c(=O)[nH]c2c(C(N)=O)nc(-c3cccnc3)nc21,.,?,5%,21µM*
CN(C)c1ccc(/C=C/c2nc3ccccc3c(=O)[nH]2)cc1,.,21µM*,1%,10µM*
CCCN1CNc2c(c(=O)[nH]c(=S)n2CCc2cc(OC)cc(OC)c2)C1,-8%,?,1%,?
c1ccc(Nc2ncnc3c2oc2ccccc23)cc1,.,10µM*,152%,?
COc1ccc(NC(=O)CSc2c(C(C)C)cnc3c2c(=O)n(C)c(=O)n3C)c(OC)c1,0%,23µM*,0%,23µM*
CCCc1nn2c(=O)cc(COC(=O)c3ccccc3NC(=O)c3ccc(Cl)cc3)nc2s1,4%,-23%,-5%,?
CCOc1cc(N2CCOCC2)c(OCC)cc1NC(=O)c1ccccc1C,3%,-25%,.,?
CS(=O)(=O)N1CCC2(CCN(c3cccc(-c4ccccc4)c3)CC2)CC1,.,?,.,21µM*
CCOC(=S)SCC(=O)Nc1nc(C)c(C)s1,4%,16µM*,-1%,21µM*
COCCN(C(=O)COC(=O)C12CC3CC(CC(C3)C1)C2)c1c(N)n(Cc2ccccc2)c(=O)[nH]c1=O,.,?,0%,?
O=C(Oc1c(CN2CCOCC2)cc(Cl)c2cccnc12)c1ccc(F)cc1,4%,4.6µM*,-1%,5.2µM*
CCn1c(=O)c2cc(C(=O)NCc3ccc(F)cc3Cl)sc2c2ccccc21,7%,1%,-6%,-1%
